Results from PubChem BioAssay AID763 (NMMLSC, 2007).
Values without a mark were called inactive. How the calls were made is not given here.

What follows are compounds tested against fMet-Leu-Phe receptor (Homo sapiens) (UniProt P21462) (assay: human FPR1 ligand displacement single-point test – cell-based, single concentration, selectivity assay for FPRL1 ligand SAR project, SAR follow-up (AID 763)). Conditions: FPR1-expressing cells, fluorescent ligand binding inhibition, stronger effect = higher value; at 5.4 µM unless noted.
Chain of fMet-Leu-Phe receptor (Homo sapiens) (P21462 whole entry, looked up): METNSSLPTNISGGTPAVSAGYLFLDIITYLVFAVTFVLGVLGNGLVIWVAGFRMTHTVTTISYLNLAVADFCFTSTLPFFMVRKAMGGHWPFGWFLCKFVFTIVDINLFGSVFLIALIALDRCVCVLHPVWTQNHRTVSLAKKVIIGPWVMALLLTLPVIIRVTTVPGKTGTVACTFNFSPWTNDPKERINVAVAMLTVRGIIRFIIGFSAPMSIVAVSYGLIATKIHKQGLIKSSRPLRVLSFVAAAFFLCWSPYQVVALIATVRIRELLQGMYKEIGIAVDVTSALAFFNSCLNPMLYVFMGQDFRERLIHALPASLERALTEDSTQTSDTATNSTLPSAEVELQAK

Structure (SMILES)	inhibition
O=C(c1ccccc1Cl)N1CCN(c2nc(-c3ccccc3)c3cc(Cl)ccc3n2)CC1	-3.1% [at 4.8 µM]
COc1ccc(-c2cn3cccnc3n2)cc1NC(=O)c1cc(Br)ccc1Cl	-4% [at 4.9 µM]
O=C(O)CCC(=O)N1CCN(c2nc(-c3ccccc3)c3cc([N+](=O)[O-])ccc3n2)CC1	-0.6% [at 5.1 µM]
COc1ccc(-c2cn3cccnc3n2)cc1NC(=O)COc1ccccc1	5.8% [at 5.9 µM]
FC(F)(F)c1cc(-c2ccco2)nc(N2CCN(C(c3ccccc3)c3ccccc3)CC2)n1	0.5% [at 4.8 µM]
COc1ccc(-c2cn3cccnc3n2)cc1NC(=O)c1c(-c2ccccc2Cl)noc1C	2.7% [at 4.8 µM]
CCOC(=O)N1CCN(c2nc(-c3ccc(C)cc3)cc(C(F)F)n2)CC1	1.5% [at 5.9 µM]
Fc1ccc(-c2cc(C(F)(F)F)nc(N3CCN(c4ccc(F)cc4)CC3)n2)cc1	-2% [at 5.3 µM]
CCOC(=O)N1CCN(c2nc(-c3ccccc3Cl)c3cc(Br)ccc3n2)CC1	1.8% [at 4.7 µM]
COc1ccc(-c2cn3cccnc3n2)cc1NC(=O)CSCc1ccccc1	-0.7% [at 5.5 µM]
COc1ccc(-c2cn3cccnc3n2)cc1NC(=O)c1ccccc1F	2.4% [at 6.1 µM]
COc1ccc(C2CC(=O)c3cnc(N4CCN(Cc5ccc6c(c5)OCO6)CC4)nc3C2)cc1 (stereo unspecified)	0.4% [at 4.7 µM]
O=C(O)/C=C\C(=O)N1CCN(c2nc(-c3ccccc3)c3cc(Br)ccc3n2)CC1	-5.7% [at 4.8 µM]
COc1ccc(-c2cc(-c3ccc(F)cc3)nc(N3CCN(C)CC3)n2)cc1	-4.8% [at 5.9 µM]
CCOC(=O)N1CCN(c2nc(-c3ccc(F)cc3)cc(C(F)(F)F)n2)CC1	0.3% [at 5.6 µM]
O=C(O)CCC(=O)N1CCN(c2nc(-c3ccccc3)c3ccccc3n2)CC1	6.1% [at 5.7 µM]
CCC(CC)C(=O)Nc1cc(-c2cn3cccnc3n2)ccc1OC	-5.9% [at 6.6 µM]
O=C(C1CCCCC1)N1CCN(c2nc(-c3ccccc3Cl)c3cc(Br)ccc3n2)CC1	3.4% [at 4.3 µM]
COc1ccc(-c2cn3cccnc3n2)cc1NC(=O)c1cc(C)cc(C)c1	-0.5% [at 6 µM]
CC(=O)N1CCN(c2nc(-c3ccccc3)c3cc(Cl)ccc3n2)CC1	2.2% [at 6.1 µM]
COc1ccc(-c2cn3cccnc3n2)cc1NC(=O)C1CCCC1	6.6% [at 6.6 µM]
